Results taken from the supplement of paper PMC11417369.
The full ranking holds about 25,000 sequences; the median of “ln(normalized median fluorescence intensity)” is about 9.7, and the highest 2% start at about 11. The sample holds the highest values, similar sequences and a random draw of the others, so the mix is not that of the screen.

Test system: PfAP2-HC AP2 domain (GST-tagged)
Test: gcPBM binding intensity (ln(normalized median fluorescence intensity)); higher = stronger DNA binding
Procedure, shortened: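 Binding intensity values are the highest Masliner-normalised natural-log median intensity among replicate spots of either probe orientation. The binding step lasted 1 h in 1× PBS with 1% milk, 0.2 mg/ml BSA, 0.5% salmon testes DNA and 0.03% Triton X-100, using GST-tagged P. falciparum DNA-binding domains expressed in E. coli on an Agilent 4 × 180k array of primer-extended double-stranded 36-bp intergenic genomic probes plus negative controls. Alexa488 anti-GST antibody and a 488 nm scan detected bound protein.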

Sequence | gcPBM binding intensity (ln)
TGTTGTAACAAAAGTACACACACATTTCTATAAATT [CACACA_site8894] | 9.86
ATCAAGCACGAACACACACACACACGCACGCCCACA [CACACA_site6308] | 11.4
TATATATGTATCAAGTGTACAGTTTTAAAAAAAAAA [XGTACX_site6011] | 9.67
ATAAAATGCGCAAACACACACAAAAAAAAGATATAT [CACACA_site6875] | 10.2
AATCCTTACAGACACACACACACGAATAAATAAAAA [CACACA_site480] | 10.6
TGAACATACATCAAAAGTACAAACTCGCATGTTATA [XGTACX_site3320] | 9.67
AAAAAAAAAAGAAACACACACATATATATATAGAAT [CACACA_site1777] | 10.3
TTTTTTAAAGCCTGTTCATCATCCTTACCTATCAAC [GTGCAC_negctrl_site452] | 9.49
AATAAATATAAAAATGCACACACACTAATAAAAAAA [CACACA_site8201] | 11.4
TAAAAATTGAAGCACACACACAAAAGAAATACAATA [CACACA_site1113] | 10.9
ATATACTTTTTTTTTTTTTTTTTAACGTTATTTATG [CACACA_negctrl_site1277] | 9.64
ATATACATTAAATGAACACACATAAATAAATTACAT [CACACA_site2852] | 9.89
CAACAAAATAAACACACACACACAAACACAAAAAAA [CACACA_site5806] | 11.4
AATACTAAAACCCATACACACACATATATATAGTAC [CACACA_site9041] | 11
ATACGTATATAATATACATGCATATATAGCACATAC [TGCATGCA_site376] | 9.83
TAAACATACAGATACACACACACACCCACAGAGACA [CACACA_site4429] | 10.6
ATATATATGAATACATGTACGTATTTGTCTATGTAT [XGTACX_site8306] | 9.81
TTGTAAGAAAAACACACACACACATATATATATATA [CACACA_site795] | 10.3
TGATAAATATGGAGCACACACACATAAACATACATA [CACACA_site420] | 10.4
GCAAAATAAAGAAGCACACAAAAATGAAATATATAT [CACACA_site3651] | 9.96
AAAATTGAACCTGACAAGGTATTTTATTATTTATTA [TGCATGCA_negctrl_site181] | 9.44
AACTCTTAGAATGACGGTACAGTATAATAGGTGAAC [XGTACX_site7163] | 9.69

Sequence | gcPBM binding intensity (ln)
CAATTTGGTGTACAGGTGCACATGCCTCACGATAAA [GTGCAC_site9650] | 9.61
TAACATATTATATATACATGCATACGTGAACTAATC [TGCATGCA_site888] | 9.72
AAAGATGATAAAATATGTACACACAGTTTATACATT [XGTACX_site8703] | 9.95
AAAAAAAAAAAAAACACACACACAAATACAAATACA [CACACA_site414] | 11.5
AAAAAAATGAAACACACACACACATATATATATATA [CACACA_site1043] | 10.4
TACACCCACCAACACACACACACACTAATAAAAAAA [CACACA_site8060] | 11.3
TACACAAGAAAATTCACACACACACCGATATATATA [CACACA_site6008] | 10.7
AAAAAAAAAAAAAATACACACACATAAAAAAAAAAA [CACACA_site8555] | 10.9
CACAAACAAAAACACACACACACACCGACAAAAATG [CACACA_site5362] | 10.6
TATTTATACACGCACACACACTTATACATTTATATA [CACACA_site7543] | 10.8
TCTTTTTAAATATATACACACCGTGTCTACAGATAC [CACACA_site5784] | 9.88
TTTTTTTTAATTGTGATACGTATATTATTTAATGAT [CACACA_negctrl_site38] | 9.59
ATATTTGTAATTATTAAACACACACTAATTATATAT [CACACA_site8803] | 9.9
GTAGAGCATAATAAAACACACACATACATACATATA [CACACA_site8217] | 10.4
ATAAATACTAGGCACACACACATATAGATTTATATA [CACACA_site7064] | 10.8
AATAAGTAACAAAATACACACATATATATAATTATA [CACACA_site1837] | 10.1
TAAATACAGACATACACACATACACCCACATATATA [CACACA_site547] | 10.3
TTTTGAATATGGATCTTATATATATTAAATAAATAA [CACACA_negctrl_site344] | 9.09
AAATAACACATATATACACACATATAAATATAATAT [CACACA_site2692] | 10.3
TAGAAGCATGGACACACACACATACATACCCATACA [CACACA_site4916] | 11.2
ATTATTTACCACAACACACAAATATTTACCAATCAT [CACACA_site5472] | 10.5
TGCAACAAAATAAACACACACACACCCCCACAAAAA [CACACA_site3388] | 10.6

Sequence | gcPBM binding intensity (ln)
TATATTATATTATACATACACACCCATATAATATGT [CACACA_site869] | 10.1
TTATATGTATATATAGTGCAGAACAAAAGATTATAT [GTGCAC_site9599] | 9.7
AAATAAAAAGGGTGCACACAAAAATATATATATATA [CACACA_site1728] | 9.94
ATATGATTTCACAAGACACACACATACAAATTTATA [CACACA_site9296] | 10.1
ATAATATATGAAAAAACGATTTTTTCATTTTAAATA [XGTACX_negctrl_site146] | 9.51
AAAAAATTATATAAATGTACATTTTGGCTAGACATG [XGTACX_site5977] | 9.71
AAAAAAAAAAAACATACACACAAATAAATACATACA [CACACA_site6073] | 10.1
ACATATACAAAACACACACACAACGTTTTAATAAAT [CACACA_site1979] | 10.7
AAAAAAAAAAAAAACACACACACACCCACATATACA [CACACA_site2663] | 10.6
CATATATAAAAAAACACACACATATTTATATTTATA [CACACA_site6682] | 10.3
TATTAAACTGGACACACACACACACCCATATATAAA [CACACA_site4579] | 11.2
AAAAATAAATAAGACACACACAAAAAAAAAAAAAAA [CACACA_site1432] | 9.87
TATAATAAAATATGTACACACATACAGACATATATA [CACACA_site6693] | 9.99
TACACATACAGACATACACACATACACATATACACA [CACACA_site6918] | 10.5
ATAAACATATCAATATGTACATATTTTTGTTTGTAT [XGTACX_site7018] | 9.77
TAATTTTTATTCAGTTCACACACGCTTTAATATTAT [CACACA_site9147] | 9.94
ATTAAACATACATATACACACACACCCACCCACCCA [CACACA_site8057] | 11
TTAATGTACAGACACCCACACACAAACAAATATATA [CACACA_site8888] | 10.2
ATAAAATACATATAAACACACATATAAACCGACATA [CACACA_site2477] | 10.1
AACAAAAAAACAAACACACACACACGCATATTTATA [CACACA_site7680] | 11.2
ATATCTTATATTATCACACACACACCCACAAAACAG [CACACA_site1464] | 11.5
CACAAGAAAGTTCACACACACACATATATATATATA [CACACA_site6009] | 10.1

Sequence | gcPBM binding intensity (ln)
AAATATAAATGGTAATACACATACACACACACATAC [XGTACX_negctrl_site459] | 10.5
TACGTAGCCACACTAACACACACAAATATGCACAAT [CACACA_site8942] | 10.9
TAATAGAATATGATGGTGCAGCAGTCTTATTTTTCA | 9.61
TTGGGGTATCTTCCTATGCACACTTGTTATGTACTA [CACACA_site831] | 9.85
AAAAAAACAACATGCACACGCACACCCAAAAAAAGC [CACACA_site72] | 10.7
ATATAATATATATATAAACACACAAAAAAAATTATA [CACACA_site8434] | 9.97
AAGCAAACATATTAATGTACACACACCCACACACAA [XGTACX_site5806] | 11.1
TCATTTCACAGACACACACACACAATATATTTCCTT [CACACA_site9295] | 10.8
AAAAAACACAGACACACACACATATACATACATACA [CACACA_site2666] | 10.7
TTTTGTTTATGTGTGCATTATATTATATTTTTTATT [TGCATGCA_negctrl_site146] | 10.1
CATATACACCAACACACACACACACCCACAAAAAAA [CACACA_site496] | 11.3
TAATAAAACATATATACACACATTATAAATACATAT [CACACA_site5014] | 10
CGCATACACGGACACACACACACATATATATATATA [CACACA_site4520] | 10.9
CCAACATGCCCACGCACACACAAAAAAAGCATGCAT [CACACA_site4217] | 10
TTTCACATATATATGGTGCATATTTTATGTGTAAAT [GTGCAC_site9937] | 9.7
GATTATTTTATAAGTACACACATTTATCTATAATAA [CACACA_site7256] | 9.69
TAATAAATAGGACACACACACATATTTATATATCAT [CACACA_site6771] | 11
GTTTTCATCCAAAAAAGTACATTTATTTTTATACGA [XGTACX_site1039] | 9.39
TATAAAGACACGTACACACACTAAGTATATCCAATA [CACACA_site6855] | 10.5
AAAAAAAACAGACACACACACAAATACATACACAAA [CACACA_site705] | 10.5
GACACAAAAAAATAATAATAATAATAATAATAAATA [XGTACX_negctrl_site145] | 9.75
